Data reported in the supplement of paper PMC6411743.
± gives the standard deviation of the averaged measurements. The full data set covers some 6,500 targets. This sample favours those with the largest changes.

Tests used:
Assay in all cases: NP40-soluble protein abundance relative to vehicle (solubility fold change) (ratio); higher = more soluble protein in presence of ATP
[1] = molecular target: T1, UniProt O95983|O95983-2|K7EIE8
T1 sequence (whole entry): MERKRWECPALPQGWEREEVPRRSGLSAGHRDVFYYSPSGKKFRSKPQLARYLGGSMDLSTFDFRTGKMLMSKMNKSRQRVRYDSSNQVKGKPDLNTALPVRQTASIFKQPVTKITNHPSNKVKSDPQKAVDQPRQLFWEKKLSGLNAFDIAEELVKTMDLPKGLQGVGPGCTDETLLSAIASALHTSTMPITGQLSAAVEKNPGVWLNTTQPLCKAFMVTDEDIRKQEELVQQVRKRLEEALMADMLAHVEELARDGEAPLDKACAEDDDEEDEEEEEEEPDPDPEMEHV
Procedure, shortened: (§1)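 Values are fold changes against the detergent-processed vehicle, based on vsn-normalised intensities. Jurkat crude lysate was treated at eight concentrations from 0.1 to 10 mM (10 min at room temperature, then 3 min at 37 °C), solubilised with 0.8% NP40 and benzonase, ultracentrifuged and analysed by TMT-labelled LC-MS/MS over three independent experiments.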

UniProt P11177|P11177-2 = molecular target: T2, UniProt P11177|P11177-2
T2 sequence (whole entry): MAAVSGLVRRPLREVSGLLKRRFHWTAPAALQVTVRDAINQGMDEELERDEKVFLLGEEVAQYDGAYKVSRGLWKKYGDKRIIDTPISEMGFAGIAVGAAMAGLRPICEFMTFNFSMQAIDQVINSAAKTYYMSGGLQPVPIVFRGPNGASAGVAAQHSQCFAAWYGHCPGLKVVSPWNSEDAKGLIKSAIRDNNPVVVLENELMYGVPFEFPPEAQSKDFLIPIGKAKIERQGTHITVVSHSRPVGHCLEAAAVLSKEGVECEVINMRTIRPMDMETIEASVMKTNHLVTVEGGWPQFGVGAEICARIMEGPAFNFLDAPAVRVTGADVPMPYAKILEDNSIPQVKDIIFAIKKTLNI
Procedure, shortened: as §1

[2] = molecular target: T3, UniProt P29728-2|A0A087X0V5|P29728
T3 sequence (whole entry): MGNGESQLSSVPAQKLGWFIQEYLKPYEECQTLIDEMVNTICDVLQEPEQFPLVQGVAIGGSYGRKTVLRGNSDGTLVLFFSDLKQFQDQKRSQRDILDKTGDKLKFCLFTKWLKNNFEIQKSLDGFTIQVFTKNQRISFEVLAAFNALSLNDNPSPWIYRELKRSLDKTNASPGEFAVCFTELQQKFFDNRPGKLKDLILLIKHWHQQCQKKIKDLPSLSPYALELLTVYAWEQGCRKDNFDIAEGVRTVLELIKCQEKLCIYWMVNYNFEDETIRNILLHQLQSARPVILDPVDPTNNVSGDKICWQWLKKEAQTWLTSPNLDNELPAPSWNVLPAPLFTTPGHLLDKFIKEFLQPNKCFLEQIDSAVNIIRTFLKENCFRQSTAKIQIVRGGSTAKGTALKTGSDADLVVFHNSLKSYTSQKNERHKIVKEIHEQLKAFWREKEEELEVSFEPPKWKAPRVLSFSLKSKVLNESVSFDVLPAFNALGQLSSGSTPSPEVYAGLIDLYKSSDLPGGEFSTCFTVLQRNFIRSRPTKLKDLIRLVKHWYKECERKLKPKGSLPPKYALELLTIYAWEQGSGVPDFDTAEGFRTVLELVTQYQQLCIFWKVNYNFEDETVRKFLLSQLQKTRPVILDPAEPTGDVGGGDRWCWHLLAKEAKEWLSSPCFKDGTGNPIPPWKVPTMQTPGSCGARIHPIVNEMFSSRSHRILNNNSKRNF
Procedure, shortened: as §1

[3] = molecular target: T4, UniProt P52594|P52594-2|P52594-3|P52594-4
T4 sequence (whole entry): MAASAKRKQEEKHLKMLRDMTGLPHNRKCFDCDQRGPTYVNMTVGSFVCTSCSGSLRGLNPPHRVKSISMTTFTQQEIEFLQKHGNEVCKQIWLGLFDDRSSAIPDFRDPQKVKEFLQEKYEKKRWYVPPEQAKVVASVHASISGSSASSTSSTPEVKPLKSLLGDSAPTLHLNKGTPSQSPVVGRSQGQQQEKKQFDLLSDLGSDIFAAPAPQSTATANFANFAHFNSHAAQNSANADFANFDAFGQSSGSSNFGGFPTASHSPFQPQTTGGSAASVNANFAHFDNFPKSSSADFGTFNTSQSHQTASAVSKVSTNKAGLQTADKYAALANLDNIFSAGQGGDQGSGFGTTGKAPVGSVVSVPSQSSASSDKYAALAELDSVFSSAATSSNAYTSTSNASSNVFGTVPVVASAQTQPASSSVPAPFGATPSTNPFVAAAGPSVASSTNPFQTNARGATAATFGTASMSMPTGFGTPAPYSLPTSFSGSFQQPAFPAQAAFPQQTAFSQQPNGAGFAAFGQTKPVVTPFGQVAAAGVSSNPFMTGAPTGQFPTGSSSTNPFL
Procedure, shortened: as §1

UniProt P52757|P52757-9 = molecular target: T5, UniProt P52757|P52757-9
T5 sequence (whole entry): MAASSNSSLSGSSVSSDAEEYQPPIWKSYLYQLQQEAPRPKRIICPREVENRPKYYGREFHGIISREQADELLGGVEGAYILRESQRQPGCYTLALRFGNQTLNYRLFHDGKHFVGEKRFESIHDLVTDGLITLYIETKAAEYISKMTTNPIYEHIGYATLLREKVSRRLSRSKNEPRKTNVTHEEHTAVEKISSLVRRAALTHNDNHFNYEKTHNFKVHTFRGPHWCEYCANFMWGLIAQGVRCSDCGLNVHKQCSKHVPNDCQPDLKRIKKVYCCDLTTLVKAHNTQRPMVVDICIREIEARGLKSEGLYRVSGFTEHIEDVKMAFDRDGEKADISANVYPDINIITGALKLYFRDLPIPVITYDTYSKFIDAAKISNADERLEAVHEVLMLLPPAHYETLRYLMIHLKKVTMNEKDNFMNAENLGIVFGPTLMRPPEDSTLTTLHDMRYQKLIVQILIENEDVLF
Procedure, shortened: as §1

UniProt Q02040 = molecular target: T6, UniProt Q02040
T6 sequence (whole entry): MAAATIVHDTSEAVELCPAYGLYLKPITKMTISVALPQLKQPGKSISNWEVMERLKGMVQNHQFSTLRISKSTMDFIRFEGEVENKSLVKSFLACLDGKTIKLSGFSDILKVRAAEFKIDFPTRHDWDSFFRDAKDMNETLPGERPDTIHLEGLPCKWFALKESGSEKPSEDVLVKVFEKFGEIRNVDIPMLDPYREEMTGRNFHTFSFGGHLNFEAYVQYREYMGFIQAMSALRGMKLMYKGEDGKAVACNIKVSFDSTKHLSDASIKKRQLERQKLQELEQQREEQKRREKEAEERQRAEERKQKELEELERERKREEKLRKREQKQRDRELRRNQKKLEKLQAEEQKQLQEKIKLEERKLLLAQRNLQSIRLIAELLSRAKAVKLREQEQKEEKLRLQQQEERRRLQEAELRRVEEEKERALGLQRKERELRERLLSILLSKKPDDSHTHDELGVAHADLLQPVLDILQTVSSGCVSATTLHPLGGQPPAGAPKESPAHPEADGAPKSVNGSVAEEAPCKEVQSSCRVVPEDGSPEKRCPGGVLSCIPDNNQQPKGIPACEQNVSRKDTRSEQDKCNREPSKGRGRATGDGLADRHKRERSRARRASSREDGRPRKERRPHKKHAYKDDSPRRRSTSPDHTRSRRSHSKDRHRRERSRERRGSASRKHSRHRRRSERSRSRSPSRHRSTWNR
Procedure, shortened: as §1

YWHAZ = molecular target: T7, YWHAZ (UniProt P63104)
T7 sequence (whole entry): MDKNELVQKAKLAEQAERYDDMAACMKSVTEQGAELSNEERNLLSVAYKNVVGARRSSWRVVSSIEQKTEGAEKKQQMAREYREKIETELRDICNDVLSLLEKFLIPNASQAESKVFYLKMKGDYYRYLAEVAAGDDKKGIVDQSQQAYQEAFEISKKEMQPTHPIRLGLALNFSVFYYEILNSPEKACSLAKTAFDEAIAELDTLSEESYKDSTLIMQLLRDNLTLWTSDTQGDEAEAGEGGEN
Procedure, shortened: as §1

Nc1ncnc2c1ncn2[C@@H]1O[C@H](COP(=O)(O)OP(=O)(O)OP(=O)(O)O)[C@@H](O)[C@H]1O [adenosine triphosphate]
NP40-soluble protein abundance ([1]; concentration: 6mM): 1.02 ± 0.16
NP40-soluble protein abundance ([1]; concentration: 8mM): 1.01 ± 0.065
NP40-soluble protein abundance ([1]; concentration: 10mM): 0.92 ± 0.082
NP40-soluble protein abundance (UniProt P11177|P11177-2; concentration: 1mM): 1.14 ± 0.069
NP40-soluble protein abundance (UniProt P11177|P11177-2; concentration: 2mM): 1.04 ± 0.041
NP40-soluble protein abundance (UniProt P11177|P11177-2; concentration: 4mM): 1 ± 0.05
NP40-soluble protein abundance (UniProt P11177|P11177-2; concentration: 6mM): 1.02 ± 0.18
NP40-soluble protein abundance (UniProt P11177|P11177-2; concentration: 8mM): 1.05 ± 0.14
NP40-soluble protein abundance (UniProt P11177|P11177-2; concentration: 10mM): 1.02 ± 0.12
NP40-soluble protein abundance ([2]; concentration: 1mM): 1.73 ± 0.11
NP40-soluble protein abundance ([2]; concentration: 2mM): 1.65 ± 0.019
NP40-soluble protein abundance ([2]; concentration: 4mM): 1.7 ± 0.046
NP40-soluble protein abundance ([2]; concentration: 6mM): 1.55 ± 0.12
NP40-soluble protein abundance ([2]; concentration: 8mM): 1.74 ± 0.042
NP40-soluble protein abundance ([2]; concentration: 10mM): 1.68 ± 0.047
NP40-soluble protein abundance ([3]; concentration: 1mM): 0.945 ± 0.033
NP40-soluble protein abundance ([3]; concentration: 2mM): 0.961 ± 0.012
NP40-soluble protein abundance ([3]; concentration: 4mM): 0.963 ± 0.019
NP40-soluble protein abundance ([3]; concentration: 6mM): 0.987 ± 0.037
NP40-soluble protein abundance ([3]; concentration: 8mM): 0.93 ± 0.052
NP40-soluble protein abundance ([3]; concentration: 10mM): 0.918 ± 0.033
NP40-soluble protein abundance (UniProt P52757|P52757-9; concentration: 1mM): 0.952 ± 0.13
NP40-soluble protein abundance (UniProt P52757|P52757-9; concentration: 2mM): 0.971 ± 0.14
NP40-soluble protein abundance (UniProt P52757|P52757-9; concentration: 4mM): 1 ± 0.23
NP40-soluble protein abundance (UniProt P52757|P52757-9; concentration: 6mM): 0.948 ± 0.094
NP40-soluble protein abundance (UniProt P52757|P52757-9; concentration: 8mM): 0.989 ± 0.091
NP40-soluble protein abundance (UniProt P52757|P52757-9; concentration: 10mM): 0.983 ± 0.12
NP40-soluble protein abundance (UniProt Q02040; concentration: 1mM): 1.4 ± 0.24
NP40-soluble protein abundance (UniProt Q02040; concentration: 2mM): 1.56 ± 0.34
NP40-soluble protein abundance (UniProt Q02040; concentration: 4mM): 1.8 ± 0.45
NP40-soluble protein abundance (UniProt Q02040; concentration: 6mM): 2.02 ± 0.41
NP40-soluble protein abundance (UniProt Q02040; concentration: 8mM): 2.19 ± 0.54
NP40-soluble protein abundance (UniProt Q02040; concentration: 10mM): 2.43 ± 0.62
NP40-soluble protein abundance (YWHAZ; concentration: 1mM): 0.892 ± 0.2
NP40-soluble protein abundance (YWHAZ; concentration: 2mM): 0.94 ± 0.045
NP40-soluble protein abundance (YWHAZ; concentration: 4mM): 0.896 ± 0.025
NP40-soluble protein abundance (YWHAZ; concentration: 6mM): 0.918 ± 0.17
NP40-soluble protein abundance (YWHAZ; concentration: 8mM): 0.8927 ± 0.0068
NP40-soluble protein abundance (YWHAZ; concentration: 10mM): 0.819 ± 0.066
